“And” between values parts separate entries of the source, which are not always exact repeats. Equal entries are not always repeated. Results filed as inconclusive are left out. The source made the active and inactive calls. Unless noted, the limit is not given here; nearly all actives have AC50 up to about 26 µM.
Tests used:
[1] = viability loss in pontine glioma line – cell-based, SU-DIPG-XVII, MIPE5.0, CellTiter-Glo, qHTS, dose response (AID 1347060); details: CellTiter-Glo ATP luminescence;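 as to AC50: cells exposed to compound for 48 hours before viability readout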
[2] = viability loss in pontine glioma line – cell-based, SU-DIPG-XIII, MIPE4.0, CellTiter-Glo, qHTS, dose response (AID 1347061; cut-off not given, nearly all actives have AC50 up to about 37 µM;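 also: cells exposed to compound for 48 hours before readout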); details: CellTiter-Glo ATP luminescence
[3] = viability loss in pontine glioma line – cell-based, JHH-DIPG-1, MIPE4.0, CellTiter-Glo, qHTS, dose response (AID 1347062; cut-off not given, nearly all actives have AC50 up to about 27 µM;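 as to AC50: cells exposed to compound for two days before readout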); details: JHH-DIPG-1 viability, CellTiter-Glo ATP luminescence
[4] = viability loss in pontine glioma line – cell-based, SU-DIPG-XIII, MIPE5.0, CellTiter-Glo, qHTS, dose response (AID 1347064; cut-off not given, nearly all actives have AC50 up to about 23 µM;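 as to AC50: cells exposed to compound for 48 hours before the viability read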); details: CellTiter-Glo ATP luminescence
[5] = viability loss in pontine glioma line – cell-based, SU-DIPG-XXV, MIPE5.0, CellTiter-Glo, qHTS, dose response (AID 1347065); details: CellTiter-Glo ATP luminescence;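 also: cells exposed to compound for 48 hours before ATP readout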
[6] = growth inhibition of DIPG cells – cell-based, MIPE4.0 library, CellTiter-Glo luminescence, qHTS (AID 1347066; cut-off not given, nearly all actives have AC50 up to about 30 µM;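 also: cells exposed to compound for 48 hours before readout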); details: SU-DIPG-VI viability, CellTiter-Glo ATP luminescence
[7] = JHH-DIPG-1 glioma cell viability, MIPE5.0 library, CellTiter-Glo luminescence, qHTS (AID 1347067); details: JHH-DIPG-1 glioma viability, CellTiter-Glo ATP luminescence;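 also: cells exposed to compound for 48 hours before readout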
[8] = growth inhibition of DIPG cells – cell-based, MIPE5.0 library, qHTS (AID 1347068; cut-off not given, nearly all actives have IC50 up to about 30 µM;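 as to IC50: cells exposed to compound for 48 hours before viability readout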); details: SU-DIPG-XXV viability
[9] = viability loss with induced miR-34 in A549 – imaging, A549 dox-inducible miR-34, nuclei and caspase counts, primary screen (AID 1347080;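 active = compounds whose cell count with miR-34 switched on is under 0.7 times the count with it off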); details: A549 miR-34 inducible, Hoechst nuclei count, 48 h
[10] = MELAS cybrid and Rieske KO viability enhancers – cell-based, MELAS cybrids, Rieske KO mouse fibroblasts, CellTiter-Glo, primary screen (AID 1508586;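 active = mean z-score across replicates of 1.96 or higher in either the MELAS or the Rieske mutant cell line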;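 also: z relative to plate mean and SD of compound and empty wells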); details: low glucose
[11] = viability loss in pontine glioma line – cell-based, SU-DIPG-IV, MIPE4.0, CellTiter-Glo, qHTS, dose response (AID 1347063; cut-off not given, nearly all actives have AC50 up to about 30 µM;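 also: compound exposure lasted 48 hours before the viability readout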); details: CellTiter-Glo ATP luminescence
[12] = compounds altering HSF1 focus formation in cells – imaging, Selleck Cancer Library (AID 1347162; in the data active = plate-normalised HSF1 focus index below about 0.46); details: human cells, HSF1 nuclear foci imaging, at 10 µM; SSMD: measured here: HSF1 foci SSMD mean; cell count: measured here: cell number; plate-normalised HSF1 focus index: stronger effect = lower value
[13] = drug combination growth inhibition, ovarian cancer – cell-based, oncology-focused library, rucaparib conditional, profiling panel (AID 1508598;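 active = normalized viability below 100% at a tested concentration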); details: patient-derived ovarian cancer cells, CellTiter-Glo viability, 144 h, stronger effect = lower value
[14] = stronger effect = lower value, cell number ratio, induced over uninduced
[15] = measured here: relative caspase fold change +Dox/-Dox
[16] = measured here: total cells with miR-34 induction, stronger effect = lower value
[17] = measured here: total cells without miR-34 induction
[18] = MELAS cybrid survival, CellTiter-Glo 48 h, stronger effect = higher value
[19] = Rieske KO mouse fibroblast survival, CellTiter-Glo 72 h

CN(C)CC(C)(C)CNc1nn2c(-c3ccccc3)nnc2cc1C1CCC1
inactive: outcome [1] | outcome [2] | outcome [4] | outcome [5] | outcome [6] | outcome [7] | outcome [8]
active: AC50 [3] 16.6 µM

COc1ccccc1-c1cccc(-c2c(O)c3cc(C#N)c(Cl)cc3[nH]c2=O)c1
inactive: outcome [1] | outcome [2] | outcome [3] | outcome [4] | outcome [5] | outcome [6] | outcome [7] | outcome [8]

O=C(O)C1=CC(O)C(O)[C@H](O)C1 (some centres not stated)
inactive: outcome [1] | outcome [2] | outcome [3] | outcome [4] | outcome [5] | outcome [7] | outcome [8]

C[C@H](CCC(=O)O)[C@H]1CCC2C3C[C@H](O)[C@@H]4C[C@H](O)CC[C@]4(C)C3CC[C@@]21C (some centres not stated)
inactive: outcome [1] | outcome [2] | outcome [3] | outcome [4] | outcome [5] | outcome [6] | outcome [7] | outcome [8]

C[C@@]1(c2cc(-c3cncnc3)c(F)cc2F)CCSC(N)=N1
9680: cell count [9, 17]
8550: cell count [9, 16]
1.05: fold change [9, 15]
0.36: z-score [10, 19]
active: AC50 [2] 14.8 µM | AC50 [3] 14.8 µM
inactive: outcome [1] | outcome [4] | outcome [5] | outcome [6] | outcome [7] | outcome [8] | fold change [9, 14] 0.883 | z-score [10, 18] -0.425

CC1(C)C(N(O)C(=O)Nc2ccc(Cl)cc2)N(c2ccc(Cl)cc2)C(=O)N1CC(=O)N/N=C/C=C/c1ccc([N+](=O)[O-])o1 (configuration not stated)
active: AC50 [1] 7.42 µM | AC50 [2] 26.4 µM | AC50 [3] 10.5 µM | AC50 [4] 3.72 µM | AC50 [5] 14.8 µM | AC50 [6] 20.9 µM | AC50 [7] 6.61 µM | IC50 [8] 18.6 µM

O=C(O)CCCc1c[nH]c2ccccc12
0.369 and 0.81: fold change [9, 15]
9590 and 9280: cell count [9, 17]
inactive: outcome [1] | outcome [2] | outcome [3] | outcome [4] | outcome [5] | outcome [6] | outcome [7] | outcome [8] | fold change [9, 14] 0.897 and 0.923 | z-score [10, 18] 0.687 and -0.261
8600 and 8570: cell count [9, 16]
0.218 and 0.556: z-score [10, 19]

CCCCCCCCCCCCCCCC(=O)O[C@@H]1[C@@H](O)[C@@H](O)[C@@H]([C@H](NC(=O)[C@@H]2C[C@@H](CCC)CN2C)[C@H](C)Cl)O[C@@H]1SC
active: AC50 [7] 10.5 µM
inactive: outcome [1] | outcome [2] | outcome [3] | outcome [11] | outcome [6] | outcome [8]

CC(C)(C)OC(=O)CN(Cc1ccc(Cl)cc1)Cc1ccc([N+](=O)[O-])s1
inactive: outcome [2] | outcome [3] | outcome [6] | outcome [8]
active: AC50 [1] 18.6 µM | AC50 [4] 16.6 µM | AC50 [5] 11.8 µM

C[C@H]1[C@H](C)CC[C@]2(C(=O)O)CC[C@]3(C)C(=CC[C@@H]4[C@@]5(C)C[C@@H](O)[C@H](O)[C@@](C)(CO)[C@@H]5CC[C@]43C)[C@H]12
inactive: outcome [1] | outcome [2] | outcome [3] | outcome [4] | outcome [5] | outcome [6] | outcome [8]

Cc1cc(C(=O)NOCCO)c(Nc2ccc(I)cc2F)n(C)c1=O
0.434: fold change [9, 15]
active: AC50 [1] 0.166 µM | AC50 [2] 0.132 µM | AC50 [3] 0.105 µM | AC50 [4] 0.132 µM | AC50 [5] 0.295 µM | AC50 [7] 0.059 µM
3770: cell count [9, 16]
3450: cell count [9, 17]
-1.56: z-score [10, 19]
inactive: fold change [9, 14] 1.09 | z-score [10, 18] -0.704

O=C(CCCCCCC(=O)Nc1cccnc1)NO
7080: cell count [12]
1.14: SSMD [12]
active: AC50 [1] 8.33 µM | AC50 [2] 9.35 µM | AC50 [3] 7.43 µM | AC50 [4] 5.9 µM | AC50 [5] 7.42 µM | AC50 [7] 3.32 µM
inactive: plate-normalised HSF1 focus index [12] 1.07

Cc1ccc(NC(=O)c2cccc(C(C)(C)C#N)c2)cc1Nc1ccc2ncn(C)c(=O)c2c1
active: AC50 [1] 2.09 µM | AC50 [2] 4.18 µM | AC50 [3] 5.9 µM | AC50 [4] 1.48 µM | AC50 [5] 7.42 µM | AC50 [7] 0.934 µM | viability ([13]; at 0.000305 µM, OCI-P5x cells, with rucaparib 20 µM, 100% = cells with rucaparib alone) 95.5% | viability ([13]; at 0.000305 µM, OCI-P5x cells, without rucaparib) 90.4% | viability ([13]; at 0.00122 µM, OCI-P5x cells, without rucaparib) 95.5% | viability ([13]; at 0.00488 µM, OCI-P5x cells, without rucaparib) 99.1% | viability ([13]; at 0.0195 µM, OCI-P5x cells, without rucaparib) 95% | viability ([13]; at 0.0781 µM, OCI-P5x cells, with rucaparib 20 µM, 100% = cells with rucaparib alone) 84.1% | viability ([13]; at 0.0781 µM, OCI-P5x cells, without rucaparib) 82.8% | viability ([13]; at 0.313 µM, OCI-P5x cells, with rucaparib 20 µM, 100% = cells with rucaparib alone) 68.7% | viability ([13]; at 0.313 µM, OCI-P5x cells, without rucaparib) 85.5% | viability ([13]; at 1.25 µM, OCI-P5x cells, with rucaparib 20 µM, 100% = cells with rucaparib alone) 73.2% | viability ([13]; at 1.25 µM, OCI-P5x cells, without rucaparib) 81.8% | viability ([13]; at 5 µM, OCI-P5x cells, with rucaparib 20 µM, 100% = cells with rucaparib alone) 67.4% | viability ([13]; at 5 µM, OCI-P5x cells, without rucaparib) 22.1%
7560: cell count [12]
5830: cell count [9, 16]
1.09: fold change [9, 15]
-1.35: z-score [10, 19]
6180: cell count [9, 17]
inactive: outcome [6] | fold change [9, 14] 0.944 | plate-normalised HSF1 focus index [12] 1.12 | z-score [10, 18] 0.493 | viability ([13]; at 0.000305 µM, OCI-C5x cells, with rucaparib 10 µM, 100% = cells with rucaparib alone) 126% | viability ([13]; at 0.000305 µM, OCI-C5x cells, without rucaparib) 104% | viability ([13]; at 0.00122 µM, OCI-C5x cells, with rucaparib 10 µM, 100% = cells with rucaparib alone) 129% | viability ([13]; at 0.00122 µM, OCI-C5x cells, without rucaparib) 115% | viability ([13]; at 0.00122 µM, OCI-P5x cells, with rucaparib 20 µM, 100% = cells with rucaparib alone) 107% | viability ([13]; at 0.00488 µM, OCI-C5x cells, with rucaparib 10 µM, 100% = cells with rucaparib alone) 128% | viability ([13]; at 0.00488 µM, OCI-C5x cells, without rucaparib) 109% | viability ([13]; at 0.00488 µM, OCI-P5x cells, with rucaparib 20 µM, 100% = cells with rucaparib alone) 107% | viability ([13]; at 0.0195 µM, OCI-C5x cells, with rucaparib 10 µM, 100% = cells with rucaparib alone) 116% | viability ([13]; at 0.0195 µM, OCI-C5x cells, without rucaparib) 124% | viability ([13]; at 0.0195 µM, OCI-P5x cells, with rucaparib 20 µM, 100% = cells with rucaparib alone) 109% | viability ([13]; at 0.0781 µM, OCI-C5x cells, with rucaparib 10 µM, 100% = cells with rucaparib alone) 115% | viability ([13]; at 0.0781 µM, OCI-C5x cells, without rucaparib) 121% | viability ([13]; at 0.313 µM, OCI-C5x cells, with rucaparib 10 µM, 100% = cells with rucaparib alone) 112% | viability ([13]; at 0.313 µM, OCI-C5x cells, without rucaparib) 125% | viability ([13]; at 1.25 µM, OCI-C5x cells, with rucaparib 10 µM, 100% = cells with rucaparib alone) 108% | viability ([13]; at 1.25 µM, OCI-C5x cells, without rucaparib) 127% | viability ([13]; at 5 µM, OCI-C5x cells, with rucaparib 10 µM, 100% = cells with rucaparib alone) 127% | viability ([13]; at 5 µM, OCI-C5x cells, without rucaparib) 140%
3.15: SSMD [12]

Reference: PubChem BioAssay
